Results reported in PubChem BioAssay AID1362 (SRMLSC, 2008).
In all, about 190,000 compounds went through this assay and about 4,000 (2.1%) were called active. Rule as the data show it: active = inhibition above about 58%; inactive = the rest, inconclusive results apart; tested in S. cerevisiae. The entries come from a sample that favours actives as a whole.

Experiment: growth inhibition of WT strain, primary screen, mitochondrial fusion inhibitor project, WT and mutant strains, chemical genetic (AID 1362)
Conditions: mitochondrial fusion phenotypic screen, at 10 µM
[1] = WT strain, growth inhibition, stronger effect = higher value

Row | SMILES | inhibition [1] | inhibition (mutant strain inhibition) [%]
1 | CCc1ccc(Oc2nc([N+](=O)[O-])nn2C)cc1 | 3.07% (inactive) | 19
2 | CCn1c(SCc2ccc(C)cc2)nnc1-c1nn(-c2ccccc2)ccc1=O | 4.19% (inactive) | -13.4
3 | NC(=O)COC(=O)c1cc(S(=O)(=O)N2CCN(c3ccccc3)CC2)ccc1Cl | -11% (inactive) | 6.11
4 | Cc1noc(C)c1COc1ccc2ccc(=O)oc2c1 | 7.56% (inactive) | -14.3
5 | CSc1cc(C)[nH]c(=O)n1 | -8.71% (inactive) | -7.11
6 | O=C(O)c1ccc(N/N=C/c2cn(-c3ccccc3)nc2-c2cccs2)cc1 | 25% (inactive) | 5.64
7 | COc1cc(CNCCN(C)C)ccc1OCc1c(F)cccc1Cl | -7.23% (inactive) | 10.9
8 | CC(Oc1ccc2ccccc2c1)C(=O)NNC(=S)NC(=O)c1ccco1 (stereo not given) | 86.5% (active) | 80.5
9 | COc1cc(NC(=S)N2CCCC(C)C2)c(OC)cc1Cl (stereo not given) | -3.52% (inactive) | 1.38
10 | CCOC(=O)Cc1csc(NC(=O)CSc2nc(C)cc(=O)[nH]2)n1 | 15.9% (inactive) | 18.4
11 | Cc1ccc(CN(Cc2cccnc2)C(=S)Nc2cccc(Cl)c2C)cc1 | 73.9% (active) | 36.3
12 | CCn1nc(C)cc1C(=O)N1CCCC(C(=O)c2cccc(OC)c2)C1 (stereo not given) | -20.3% (inactive) | 1.68
13 | COC(=O)CSc1nccc(-c2cccs2)n1 | -15.2% (inactive) | 12.6
14 | C=CCc1cccc2cc(C(=O)NC3CCCC3)c(=O)oc12 | 3.26% (inactive) | 9.03
15 | CCCC1CCC(=NNC(=S)NCCc2ccccc2)CC1 (stereo not given) | 66.8% (active) | 40.1
16 | Cc1ccc(NC(=O)CN2CCC(C(N)=O)CC2)cc1[N+](=O)[O-] | -8.61% (inactive) | -3.52
17 | O=C1COc2ccc(C(=O)COC(=O)C3CC(O)CN3S(=O)(=O)c3ccc(Cl)cc3)cc2N1 (stereo not given) | 7.83% (inactive) | 0.3
18 | Brc1ccc2nc(N3CCCC3)sc2c1 | 14.9% (inactive) | 19.6
19 | CC1CC(C)CN(CCC(=O)Nc2ccc3c(c2)CCC3)C1 (stereo not given) | 2.25% (inactive) | 2.32
20 | COc1ccc(-n2cc(CN(C)Cc3n[nH]c(=O)[nH]3)c(-c3cccc(F)c3)n2)cc1 | 7.75% (inactive) | 8.93
21 | COC(=O)Cc1ccc(Oc2ncc(C(F)(F)F)cc2Cl)cc1 | 13.6% (inactive) | 17.5
22 | COc1ccc(-c2onc(C)c2-c2ccc3c(c2)OCCO3)c(O)c1 | 21.9% (inactive) | -8.53

Row | SMILES | inhibition [1] | inhibition (mutant strain inhibition) [%]
23 | CN(C)S(=O)(=O)c1cccc(C(=O)Nc2cccnc2)c1 | -9.84% (inactive) | 2.94
24 | O=C(O)CCC(=O)N(Cc1ccco1)c1nc(-c2ccccc2)cs1 | -21.3% (inactive) | 4.1
25 | c1ccc2c(CSCc3nc4ccccc4[nH]3)cccc2c1 | 74.6% (active) | 69.3
26 | O=C(CN1CCN(S(=O)(=O)c2ccc(Cl)s2)CC1)NCc1ccc(Cl)cc1 | 61.7% (active) | -2.81
27 | CCCn1c(C(O)c2ccc(OCC)cc2)nc2ccccc21 (stereo not given) | 16.9% (inactive) | 18.6
28 | COc1cccc(-c2cc3nc4c(c(N5CCC6(CC5)OCCO6)n3n2)CCCC4)c1 | 69.6% (active) | 33.9
29 | Cc1ccc(NC(=O)CSc2nnc(-c3cnccn3)n2Cc2ccco2)cc1C | -14.2% (inactive) | -7.75
30 | COc1ccc(-c2ccc(CCC(=O)O)n2-c2ccc(O)cc2)cc1 | -12.3% (inactive) | -2.11
31 | O=C(CN1CCCCC1)Nc1ccccc1Cl | -11.8% (inactive) | 3.7
32 | CC(C)CCn1c(CN(C)Cc2ccccc2)nc2c1c(=O)n(C)c(=O)n2C | 1.88% (inactive) | 1.47
33 | CN(c1ccccc1)S(=O)(=O)c1cc(C(=O)OCC(=O)N2CCN(C(=O)c3ccco3)CC2)ccc1Cl | -22.5% (inactive) | 9.01
34 | COC(=O)C1=C(C)N(c2ccc(Br)cc2)C(=O)/C1=C\c1ccco1 | 13.1% (inactive) | 8.54
35 | O=c1c2ccccc2[nH]c(=S)n1CCN1CCC(=C(c2ccc(F)cc2)c2ccc(F)cc2)CC1 | 77.9% (active) | 62.2
36 | Cc1nc2ccccc2cc1OCc1ccc(F)cc1 | -15.6% (inactive) | -4.03
37 | CCc1ccc(OCC(=O)OCC(=O)c2c(N)n(C)c(=O)n(C)c2=O)cc1 | -10.7% (inactive) | -9.86
38 | CC(=O)c1ccc(N2CCN(CC(=O)Nc3ccccc3N3CCOCC3)CC2)cc1 | -16% (inactive) | 4.64
39 | O=C(c1ccccc1)c1ccc2nc(N3CCCCC3)c3nncn3c2c1 | 60.2% (active) | 50.8
40 | O=C(/C=C/c1ccccc1)N/C(=C/c1ccccc1)C(=O)Nc1ccccc1O | -8.09% (inactive) | -0.03
41 | COc1ccc(F)cc1C(=O)C1CCCN(C(=O)CCc2ccccn2)C1 (stereo not given) | 15.2% (inactive) | -2.96
42 | Cc1cc(=O)oc(C)c1C(=O)NCc1ccc(F)cc1 | -0.25% (inactive) | 16.4
43 | COc1ccccc1Oc1ccc(S(=O)(=O)Nc2cccnc2)cc1 | 7.74% (inactive) | 7.52
44 | CCn1nccc1C(=O)Nc1ccc(Cl)c(Cl)c1 | 27.7% (inactive) | 28.1

Row | SMILES | inhibition [1] | inhibition (mutant strain inhibition) [%]
45 | NS(=O)(=O)c1ccc(NC(=O)COC(=O)c2c3c(nc4ccccc24)/C(=C\c2ccc4c(c2)OCO4)CCC3)cc1 | 17.8% (inactive) | -3.76
46 | COCCCNC(=S)NCCNc1nc2cc(C)c(C)cc2cc1C#N | 7.68% (inactive) | 10.7
47 | O=[N+]([O-])c1ccc2[nH]c3c(c2c1)CCCC3O (stereo not given) | -3.98% (inactive) | 12
48 | Cc1ccc(Cl)c(NC(=O)CN2CCN(C=O)CC2)c1 | -7.62% (inactive) | 12.5
49 | Cc1cc(=O)oc(C)c1C(=O)NCCN(C)Cc1ccccc1 | -0.58% (inactive) | 11.8
50 | COc1ccc(OC)c(Cc2nnc(CCC(=O)NC3CCCC3)o2)c1 | -6.11% (inactive) | 1.25
51 | CCCCCC(=O)Nc1ccc(-c2cn3cccnc3n2)cc1 | 10.4% (inactive) | 10.5
52 | COc1ccccc1C(=O)N1CC2(C)CC1CC(C)(C)C2 (stereo not given) | 18.6% (inactive) | 10.1
53 | COc1cccc(CC2(CO)CCN(Cc3cnc(-c4cccc(C)c4)nc3)CC2)c1 | -0.71% (inactive) | -25.4
54 | O=C(CCCNS(=O)(=O)c1cccc2nsnc12)NCCN1CCN(c2ccccc2F)CC1 | -5.33% (inactive) | 6.35
55 | Cc1ccccc1OCC(O)CN1CCN(c2ccccn2)CC1 (stereo not given) | 5.12% (inactive) | 6.35
56 | CCc1cccc2c(=O)c(C(=O)NCCCOC)c[nH]c12 | 4.61% (inactive) | 8.59
57 | Cc1[nH]n(-c2cccc(Cl)c2)c(=O)c1/C=N/n1c(C)nc2ccccc2c1=O | -0.49% (inactive) | -9.97
58 | CSc1cccc(NC(=S)N(C(C)C)C(C)c2ccccn2)c1 (stereo not given) | 31.2% (inactive) | 20.5
59 | COc1ccc(OC)c(C(=O)c2coc3ccc(O)c(CN4CCOCC4)c23)c1 | 7.31% (inactive) | -1.21
60 | O=C(N/N=C/c1ccccn1)c1ccc(S(=O)(=O)N2CCCCCC2)cc1 | 2.23% (inactive) | 0.85
61 | CS(=O)(=O)N(CC(O)Cn1c2ccccc2c2ccccc21)c1cccc2ccccc12 (stereo not given) | 31.9% (inactive) | 7.33
62 | Cc1ccc(-n2c(SCC(=O)Nc3ncc(Cl)cc3Cl)nc3ccccc32)cc1 | 74.2% (active) | 43.6
63 | Cc1ccccc1NC(=O)NNC(=O)OC(C)(C)C | -2.03% (inactive) | -7.53
64 | O=C(C1CCN(C2CCN(Cc3cccc4c3OCO4)CC2)CC1)N1CCOCC1 | 5.02% (inactive) | 2.36
65 | CCOc1ccc2c(c1)C(c1ccc(C)cc1)=NNC(c1ccc(C)cc1)=N2 | 45.3% (inactive) | 35.7
66 | CC(=O)N/N=C(\C)c1ccc(Br)cc1Br | 13.2% (inactive) | 10.1

Row | SMILES | inhibition [1] | inhibition (mutant strain inhibition) [%]
67 | Oc1c(CN2CCN(c3ccc(F)cc3)CC2)cc(Cl)c2cccnc12 | -1.47% (inactive) | -25
68 | Cc1cc(=O)oc(C)c1C(=O)Nc1cnc2ccccc2c1 | 98.9% (active) | 96.3
69 | Clc1ccc(COn2c(-c3ccc(Cl)cc3Cl)nc3ncccc32)cc1 | 73.2% (active) | 48.6
70 | O=C(COC(=O)c1ccc(O)cc1)Nc1nccs1 | -7.58% (inactive) | 1.79
71 | O=C(NC(=S)Nc1cccc(-c2ccc(CO)o2)c1)c1cccs1 | 6.13% (inactive) | 12.3
72 | Cc1ccc2c(c1)C1CN(C)CCC1N2C(=O)c1ccccc1NS(=O)(=O)c1ccc(F)cc1C (stereo not given) | -2.24% (inactive) | -7.82
73 | CC1(C)C2CCC1(C)C(OC(=O)c1ccc(O)cc1)C2 (stereo not given) | 94.2% (active) | 81.9
74 | CC(=O)NC(NC(=S)Nc1c(C)n(C)n(-c2ccccc2)c1=O)C(Cl)(Cl)Cl (stereo not given) | 15.8% (inactive) | 0.58
75 | Cc1ccc(C(NC(=O)N2CCCC2)C(Cl)(Cl)Cl)cc1F (stereo not given) | 10.1% (inactive) | 18.2
76 | CCC(=O)Nc1ccc2nc(C)n(Cc3ccccc3Cl)c(=O)c2c1 | 62.4% (active) | 62.2
77 | Cc1nc2sc(C(=O)c3ccccc3)c(N)c2c2c1CCCC2 | 66.8% (active) | 35.7
78 | CCN(CC)S(=O)(=O)c1ccc(Cl)c(NC(=O)c2ccncc2)c1 | -7.6% (inactive) | -15.4
79 | CCCCNC(=O)N1CCN(S(C)(=O)=O)CC1 | 3.54% (inactive) | 2.85
80 | Cc1onc(-c2ccccc2)c1C(=O)NNC(=S)NC(=O)c1ccc(F)cc1 | 14.1% (inactive) | -24.2
81 | COc1cccc(NC(=S)N(CCc2c(C)[nH]c3ccccc23)Cc2ccco2)c1 | 63.2% (active) | -12.2
82 | Cc1ccc(-c2csc(NC(=O)c3cccs3)n2)cc1 | 22.4% (inactive) | 16.9
83 | CCc1nc2ccccc2c(C(=O)NCc2ccc(OC)cc2)c1C | -7.63% (inactive) | -13.1
84 | Cc1c(CN2CCC(CO)(CCOc3ccccc3)CC2)[nH]c2ccc(Cl)cc12 | 94.7% (active) | 93.1
85 | Cc1nnc(SCc2cccc(Cl)c2)n(N)c1=O | -3.17% (inactive) | -5.61
